Experimental findings from publication PMC11006913 are described below.

Experiment in all cases: PBM; 200 nM protein, PBS
Holding throughout (conditions): dsDNA, one strand shown

Assay [1] concerns the target MSX2 (Homo sapiens, UniProt P35548 130-214, R199I).
Assay [2] concerns the target MSX2 (Homo sapiens, UniProt P35548 130-214).
Assay [3] addresses MSX2 (Homo sapiens, UniProt P35548 130-214, F161Y).
Assay [4] addresses ALX1 (Homo sapiens, UniProt Q15699 118-204, L144V).
Assay [5] has as its target ALX1 (Homo sapiens, UniProt Q15699 118-204, L144R).
Assay [6] concerns the target ALX1 (Homo sapiens, UniProt Q15699 118-204).
The target of assay [7] is NKX3-2 (Homo sapiens, UniProt P78367 192-278, P234S).
Assay [8] has as its target NKX3-2 (Homo sapiens, UniProt P78367 192-278).
In assay [9] the target is VAX1 (Homo sapiens, UniProt Q5SQQ9 86-172).
In assay [10] the target is VAX1 (Homo sapiens, UniProt Q5SQQ9 86-172, T142I).
Assay [11] concerns the target HOXA4 (Homo sapiens, UniProt Q00056 201-287, W262F).
Assay [12] concerns the target VAX1 (Homo sapiens, UniProt Q5SQQ9 86-172, K157R).
Assay [13] concerns the target ALX3 (Homo sapiens, UniProt O95076 139-225, N203Q).
Assay [14] addresses ALX3 (Homo sapiens, UniProt O95076 139-225).
The target of assay [15] is ALX3 (Homo sapiens, UniProt O95076 139-225, L168Q).
The target of assay [16] is ALX3 (Homo sapiens, UniProt O95076 139-225, L168V).
The target in assay [17] is ALX3 (Homo sapiens, UniProt O95076 139-225, N203S).
Assay [18] addresses PITX2 (Homo sapiens, UniProt Q99697 72-157).

Chain of ALX1 (Homo sapiens, UniProt Q15699 118-204) (Q15699 118-204): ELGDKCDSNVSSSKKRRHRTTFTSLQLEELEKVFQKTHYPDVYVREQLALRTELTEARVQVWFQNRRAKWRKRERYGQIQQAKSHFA
Chain of MSX2 (Homo sapiens, UniProt P35548 130-214, R199I) (P35548 130-214 R199I): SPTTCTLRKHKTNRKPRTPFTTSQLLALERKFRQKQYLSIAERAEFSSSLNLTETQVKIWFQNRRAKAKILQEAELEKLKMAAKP
Chain of MSX2 (Homo sapiens, UniProt P35548 130-214, F161Y) (P35548 130-214 F161Y): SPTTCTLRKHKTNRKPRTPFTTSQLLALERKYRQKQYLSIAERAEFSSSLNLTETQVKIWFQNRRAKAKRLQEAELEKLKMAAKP
Chain of NKX3-2 (Homo sapiens, UniProt P78367 192-278, P234S) (P78367 192-278 P234S): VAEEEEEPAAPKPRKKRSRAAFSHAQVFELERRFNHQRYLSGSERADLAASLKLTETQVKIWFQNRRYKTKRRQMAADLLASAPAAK
Chain of MSX2 (Homo sapiens, UniProt P35548 130-214) (P35548 130-214): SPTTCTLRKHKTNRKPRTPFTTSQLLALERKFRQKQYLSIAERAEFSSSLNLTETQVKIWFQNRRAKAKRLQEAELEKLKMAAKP
Chain of ALX1 (Homo sapiens, UniProt Q15699 118-204, L144V) (Q15699 118-204 L144V): as the sequence (Q15699 118-204) above, with L27V counted along it
Chain of NKX3-2 (Homo sapiens, UniProt P78367 192-278) (P78367 192-278): as the sequence (P78367 192-278 P234S) above, with S43P counted along it
Chain of ALX1 (Homo sapiens, UniProt Q15699 118-204, L144R) (Q15699 118-204 L144R): as the sequence (Q15699 118-204) above, with L27R counted along it
Chain of VAX1 (Homo sapiens, UniProt Q5SQQ9 86-172, K157R) (Q5SQQ9 86-172 K157R): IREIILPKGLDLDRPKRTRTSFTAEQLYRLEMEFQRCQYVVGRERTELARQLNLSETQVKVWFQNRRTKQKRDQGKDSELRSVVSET
Chain of VAX1 (Homo sapiens, UniProt Q5SQQ9 86-172) (Q5SQQ9 86-172): as the sequence (Q5SQQ9 86-172 K157R) above, with R72K counted along it
Chain of ALX3 (Homo sapiens, UniProt O95076 139-225, N203Q) (O95076 139-225 N203Q): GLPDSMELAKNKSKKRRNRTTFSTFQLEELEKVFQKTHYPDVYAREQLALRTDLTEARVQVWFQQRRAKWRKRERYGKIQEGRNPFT
Chain of VAX1 (Homo sapiens, UniProt Q5SQQ9 86-172, T142I) (Q5SQQ9 86-172 T142I): as the sequence (Q5SQQ9 86-172 K157R) above, with T57I, R72K counted along it
Chain of ALX3 (Homo sapiens, UniProt O95076 139-225, L168V) (O95076 139-225 L168V): as the sequence (O95076 139-225 N203Q) above, with L30V, Q65N counted along it
Chain of ALX3 (Homo sapiens, UniProt O95076 139-225) (O95076 139-225): as the sequence (O95076 139-225 N203Q) above, with Q65N counted along it
Chain of ALX3 (Homo sapiens, UniProt O95076 139-225, N203S) (O95076 139-225 N203S): as the sequence (O95076 139-225 N203Q) above, with Q65S counted along it
Chain of HOXA4 (Q00056 201-287 W262F): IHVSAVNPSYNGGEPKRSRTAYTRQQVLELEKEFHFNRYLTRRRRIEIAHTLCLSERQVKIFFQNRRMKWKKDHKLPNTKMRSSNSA
Chain of ALX3 (Homo sapiens, UniProt O95076 139-225, L168Q) (O95076 139-225 L168Q): as the sequence (O95076 139-225 N203Q) above, with L30Q, Q65N counted along it

For the sequence CACGGTCG, the binding signal in [1] is 9.6 upbm affinity estimate (log intensity, higher = more binding, comparable within an allelic series); in assay [2], 9.56 upbm affinity estimate (log intensity, higher = more binding, comparable within an allelic series); in [3], 9.58 upbm affinity estimate (log intensity, higher = more binding, comparable within an allelic series).

As to CGACGGCG, the binding signal in assay [4] was 6.62 upbm affinity estimate (log intensity, higher = more binding, comparable within an allelic series); in assay [5], 6.71 upbm affinity estimate (log intensity, higher = more binding, comparable within an allelic series); in assay [6] it was 6.56 upbm affinity estimate (log intensity, higher = more binding, comparable within an allelic series).

For the sequence AGGGGGAG, the binding signal was 9.43 upbm affinity estimate (log intensity, higher = more binding, comparable within an allelic series) in [1]; 9.52 upbm affinity estimate (log intensity, higher = more binding, comparable within an allelic series) in [2]; 9.49 upbm affinity estimate (log intensity, higher = more binding, comparable within an allelic series) in assay [3].

In the case of CCTACGCC, the binding signal is 6.43 upbm affinity estimate (log intensity, higher = more binding, comparable within an allelic series) in assay [4]; 6.36 upbm affinity estimate (log intensity, higher = more binding, comparable within an allelic series) in assay [5]; 6.5 upbm affinity estimate (log intensity, higher = more binding, comparable within an allelic series) in assay [6].

In the case of CTCTTGGC, the binding signal in assay [4] is 6.39 upbm affinity estimate (log intensity, higher = more binding, comparable within an allelic series); in assay [5], 6.52 upbm affinity estimate (log intensity, higher = more binding, comparable within an allelic series); in [7], 11.6 upbm affinity estimate (log intensity, higher = more binding, comparable within an allelic series); in assay [6] it was 6.47 upbm affinity estimate (log intensity, higher = more binding, comparable within an allelic series); in assay [8], 11.7 upbm affinity estimate (log intensity, higher = more binding, comparable within an allelic series).

In the case of CTAATGAA, the binding signal was 10.6 upbm affinity estimate (log intensity, higher = more binding, comparable within an allelic series) in assay [4]; 10.2 upbm affinity estimate (log intensity, higher = more binding, comparable within an allelic series) in [5]; 12.7 upbm affinity estimate (log intensity, higher = more binding, comparable within an allelic series) in [9]; 12.4 upbm affinity estimate (log intensity, higher = more binding, comparable within an allelic series) in assay [10]; 11.1 upbm affinity estimate (log intensity, higher = more binding, comparable within an allelic series) in assay [6]; 11.5 upbm affinity estimate (log intensity, higher = more binding, comparable within an allelic series) in assay [11]. In addition, the binding signal in [12] was 12.4 upbm affinity estimate (log intensity, higher = more binding, comparable within an allelic series).

As to AAACAATA, the binding signal in [4] was 8.22 upbm affinity estimate (log intensity, higher = more binding, comparable within an allelic series); in [5] it was 8.34 upbm affinity estimate (log intensity, higher = more binding, comparable within an allelic series); in assay [9], 9.16 upbm affinity estimate (log intensity, higher = more binding, comparable within an allelic series); in assay [10], 8.8 upbm affinity estimate (log intensity, higher = more binding, comparable within an allelic series); in [6], 8.26 upbm affinity estimate (log intensity, higher = more binding, comparable within an allelic series); in assay [12] it was 8.82 upbm affinity estimate (log intensity, higher = more binding, comparable within an allelic series).

AGAGCGCC: the binding signal in [4] was 6.46 upbm affinity estimate (log intensity, higher = more binding, comparable within an allelic series); in [13], 7.79 upbm affinity estimate (log intensity, higher = more binding, comparable within an allelic series); in assay [5] it was 6.49 upbm affinity estimate (log intensity, higher = more binding, comparable within an allelic series); in [14] it was 7.87 upbm affinity estimate (log intensity, higher = more binding, comparable within an allelic series); in assay [15], 7.76 upbm affinity estimate (log intensity, higher = more binding, comparable within an allelic series); in [16] it was 7.79 upbm affinity estimate (log intensity, higher = more binding, comparable within an allelic series). The binding signal in assay [6] is 6.45 upbm affinity estimate (log intensity, higher = more binding, comparable within an allelic series); in assay [17], 7.78 upbm affinity estimate (log intensity, higher = more binding, comparable within an allelic series).

Turning to AGCCTTCG, the binding signal in [4] was 6.33 upbm affinity estimate (log intensity, higher = more binding, comparable within an allelic series); in assay [5] it was 6.46 upbm affinity estimate (log intensity, higher = more binding, comparable within an allelic series); in assay [6], 6.29 upbm affinity estimate (log intensity, higher = more binding, comparable within an allelic series).

Regarding CACCAGCC, the binding signal in [1] was 9.46 upbm affinity estimate (log intensity, higher = more binding, comparable within an allelic series); in assay [2] it was 9.42 upbm affinity estimate (log intensity, higher = more binding, comparable within an allelic series); in assay [3], 9.47 upbm affinity estimate (log intensity, higher = more binding, comparable within an allelic series).

In the case of GGACGGGA, the binding signal is 9.67 upbm affinity estimate (log intensity, higher = more binding, comparable within an allelic series) in assay [1]; 9.5 upbm affinity estimate (log intensity, higher = more binding, comparable within an allelic series) in assay [2]; 9.6 upbm affinity estimate (log intensity, higher = more binding, comparable within an allelic series) in assay [3].

TAGGATAA: the binding signal in [4] was 8.45 upbm affinity estimate (log intensity, higher = more binding, comparable within an allelic series); in assay [5] it was 8.36 upbm affinity estimate (log intensity, higher = more binding, comparable within an allelic series); in assay [6], 8.67 upbm affinity estimate (log intensity, higher = more binding, comparable within an allelic series).

As to CCGGGGAG, the binding signal in assay [4] is 6.03 upbm affinity estimate (log intensity, higher = more binding, comparable within an allelic series); in assay [5] it was 6.12 upbm affinity estimate (log intensity, higher = more binding, comparable within an allelic series); in assay [7], 10.5 upbm affinity estimate (log intensity, higher = more binding, comparable within an allelic series); in [6] it was 5.94 upbm affinity estimate (log intensity, higher = more binding, comparable within an allelic series); in assay [8] it was 10.5 upbm affinity estimate (log intensity, higher = more binding, comparable within an allelic series).

In the case of ATTATAAC, the binding signal in assay [4] is 10.3 upbm affinity estimate (log intensity, higher = more binding, comparable within an allelic series); in assay [13], 8.52 upbm affinity estimate (log intensity, higher = more binding, comparable within an allelic series); in assay [5] it was 9.95 upbm affinity estimate (log intensity, higher = more binding, comparable within an allelic series); in assay [6], 10.6 upbm affinity estimate (log intensity, higher = more binding, comparable within an allelic series).

On to CTGGAACC, for which the binding signal in [4] was 6.21 upbm affinity estimate (log intensity, higher = more binding, comparable within an allelic series); in [5] it was 6.18 upbm affinity estimate (log intensity, higher = more binding, comparable within an allelic series); in assay [6] it was 6.07 upbm affinity estimate (log intensity, higher = more binding, comparable within an allelic series).

For the sequence CACGCTCG, the binding signal in [4] is 6.33 upbm affinity estimate (log intensity, higher = more binding, comparable within an allelic series); in assay [18], 7.92 upbm affinity estimate (log intensity, higher = more binding, comparable within an allelic series); in assay [5], 6.26 upbm affinity estimate (log intensity, higher = more binding, comparable within an allelic series); in assay [6] it was 6.3 upbm affinity estimate (log intensity, higher = more binding, comparable within an allelic series).

Consider ACATTTAG, for which the binding signal in [4] is 8.38 upbm affinity estimate (log intensity, higher = more binding, comparable within an allelic series); in [5], 8.16 upbm affinity estimate (log intensity, higher = more binding, comparable within an allelic series); in [6], 8.56 upbm affinity estimate (log intensity, higher = more binding, comparable within an allelic series).

As to CCTGACTC, the binding signal in assay [1] is 9.6 upbm affinity estimate (log intensity, higher = more binding, comparable within an allelic series); in assay [2], 9.49 upbm affinity estimate (log intensity, higher = more binding, comparable within an allelic series); in [3], 9.54 upbm affinity estimate (log intensity, higher = more binding, comparable within an allelic series).

For CGCCGACC, the binding signal is 9.46 upbm affinity estimate (log intensity, higher = more binding, comparable within an allelic series) in assay [1]; 9.28 upbm affinity estimate (log intensity, higher = more binding, comparable within an allelic series) in assay [2]; 9.4 upbm affinity estimate (log intensity, higher = more binding, comparable within an allelic series) in assay [3]; 10.4 upbm affinity estimate (log intensity, higher = more binding, comparable within an allelic series) in assay [7]; 10.4 upbm affinity estimate (log intensity, higher = more binding, comparable within an allelic series) in assay [8].

Take AATGAATG: the binding signal in assay [4] is 9.18 upbm affinity estimate (log intensity, higher = more binding, comparable within an allelic series); in assay [5] it was 9 upbm affinity estimate (log intensity, higher = more binding, comparable within an allelic series); in [6], 9.33 upbm affinity estimate (log intensity, higher = more binding, comparable within an allelic series).

For the sequence TAATCAAA, the binding signal in assay [1] is 11.1 upbm affinity estimate (log intensity, higher = more binding, comparable within an allelic series); in assay [2], 12.4 upbm affinity estimate (log intensity, higher = more binding, comparable within an allelic series); in assay [3], 12.1 upbm affinity estimate (log intensity, higher = more binding, comparable within an allelic series).

For CGGCGGCA, the binding signal in assay [1] was 9.49 upbm affinity estimate (log intensity, higher = more binding, comparable within an allelic series); in [2] it was 9.38 upbm affinity estimate (log intensity, higher = more binding, comparable within an allelic series); in [3], 9.41 upbm affinity estimate (log intensity, higher = more binding, comparable within an allelic series).

Turning to AAGACAAT, the binding signal in assay [4] is 8.75 upbm affinity estimate (log intensity, higher = more binding, comparable within an allelic series); in assay [5], 8.63 upbm affinity estimate (log intensity, higher = more binding, comparable within an allelic series); in [6], 8.96 upbm affinity estimate (log intensity, higher = more binding, comparable within an allelic series).

With AAAAATGT, the binding signal was 8.02 upbm affinity estimate (log intensity, higher = more binding, comparable within an allelic series) in [4]; 8.01 upbm affinity estimate (log intensity, higher = more binding, comparable within an allelic series) in [5]; 8.15 upbm affinity estimate (log intensity, higher = more binding, comparable within an allelic series) in assay [6].

As to ATTTGTAA, the binding signal is 9.13 upbm affinity estimate (log intensity, higher = more binding, comparable within an allelic series) in assay [4]; 8.97 upbm affinity estimate (log intensity, higher = more binding, comparable within an allelic series) in assay [5]; 9.47 upbm affinity estimate (log intensity, higher = more binding, comparable within an allelic series) in assay [6].

Take AGCGGCCT: the binding signal in [1] was 9.45 upbm affinity estimate (log intensity, higher = more binding, comparable within an allelic series); in assay [2], 9.32 upbm affinity estimate (log intensity, higher = more binding, comparable within an allelic series); in assay [3], 9.44 upbm affinity estimate (log intensity, higher = more binding, comparable within an allelic series).
